For part of these data: Measured potencies and affinities stand elsewhere.
Assays:
Staphylococcus aureus = assay: Antibacterial activity against Staphylococcus aureus MRSA ATCC 43300 (CO-ADD:GP_020); MIC in CAMBH media using NBS plates, by Resazurin F(560/590); assay type: functional; conditions: Concentration 20 uM, ASSAY_TEST Inhibition of Bacterial Growth, detection method Resazurin, Fluorescence (ex560/em590), MEDIA CAMHB, plate type 384well, CORNING #3640, time 18 hr
Acinetobacter baumannii = assay: Antibacterial activity against Acinetobacter baumannii ATCC 19606 (CO-ADD:GN_034); MIC in CAMBH media using NBS plates, by Resazurin F(560/590); assay type: functional; conditions: Concentration 20 uM, ASSAY_TEST Inhibition of Bacterial Growth, detection method Resazurin, Fluorescence (ex560/em590), MEDIA CAMHB, plate type 384well, CORNING #3640, time 18 hr
Escherichia coli = assay: Antibacterial activity against Escherichia coli ATCC 25922 (CO-ADD:GN_001); MIC in CAMBH media using NBS plates, by Resazurin F(560/590); assay type: functional; conditions: Concentration 20 uM, ASSAY_TEST Inhibition of Bacterial Growth, detection method Resazurin, Fluorescence (ex560/em590), MEDIA CAMHB, plate type 384well, CORNING #3640, time 18 hr
Klebsiella pneumoniae = conditions: Concentration 20 uM; ASSAY_TEST Inhibition of Bacterial Growth; detection method Absorption (OD600); MEDIA CAMHB; plate type 384well; NBS; CORNING #3640; time 18 hr
Candida albicans = conditions: 20 µM
Cryptococcus neoformans = conditions: Concentration 20 uM; ASSAY_TEST Inhibition of Fungal Growth; detection method Resazurin; Absorption (OD600-OD570); plate type 384well; NBS; CORNING #3640

CN1CCN(c2nc(N)cc(O)n2)CC1
Inhibition (Staphylococcus aureus): -8.8%
Inhibition (Acinetobacter baumannii): 13.73%
Inhibition (Escherichia coli): 3.5%
Inhibition (Klebsiella pneumoniae): 7.87%
Inhibition (Candida albicans): 7.43%
Inhibition (Cryptococcus neoformans): -4.09%

CC(=O)OC1CCC2(C)C(CCC3C2CC(=O)C2(C)C3CC(N3CC3)C2C(C)=O)C1 (centres undefined)
Inhibition (Staphylococcus aureus): -6.66%
Inhibition (Acinetobacter baumannii): -5.39%
Inhibition (Escherichia coli): 9.74%
Inhibition (Klebsiella pneumoniae): 4.84%
Inhibition (Candida albicans): -0.96%
Inhibition (Cryptococcus neoformans): -1.15%

O=C1/C(=C\c2ccccc2)C2OCC=C3CN4CCC56c7ccccc7N1C5C2C3CC46 (centres undefined)
Inhibition (Staphylococcus aureus): 33.46%
Inhibition (Acinetobacter baumannii): -0.22%
Inhibition (Escherichia coli): 16.65%
Inhibition (Klebsiella pneumoniae): 12.64%
Inhibition (Candida albicans): -0.43%
Inhibition (Cryptococcus neoformans): -4.36%

Cc1cc(OCCN2CC2)c2ccccc2n1
Inhibition (Staphylococcus aureus): 14.36%
Inhibition (Acinetobacter baumannii): -8.46%
Inhibition (Escherichia coli): 11.83%
Inhibition (Klebsiella pneumoniae): 5.11%
Inhibition (Candida albicans): -2.14%
Inhibition (Cryptococcus neoformans): -8.85%

Nc1nc(N)c2cnnn2n1
Inhibition (Staphylococcus aureus): -6.46%
Inhibition (Acinetobacter baumannii): -8.05%
Inhibition (Escherichia coli): -17.28%
Inhibition (Klebsiella pneumoniae): 8.25%
Inhibition (Candida albicans): 5.35%
Inhibition (Cryptococcus neoformans): 23.1%

COc1cccc2c1C(=O)c1c(O)c3c(c(O)c1C2=O)C[C@@](O)(/C(C)=N\O)C[C@@H]3OC1CC(N)C(O)C(C)O1.Cl (some centres undefined)
Inhibition (Staphylococcus aureus): -16.23%
Inhibition (Acinetobacter baumannii): -1.97%
Inhibition (Escherichia coli): 2.23%
Inhibition (Klebsiella pneumoniae): 11.93%
Inhibition (Candida albicans): -6.16%
Inhibition (Cryptococcus neoformans): -5.57%

O=C1CC(c2ccc(O)cc2)Oc2cc(O)cc(O)c21 (centres undefined)
Inhibition (Staphylococcus aureus): 9.17%
Inhibition (Acinetobacter baumannii): 6.14%
Inhibition (Escherichia coli): -5.6%
Inhibition (Klebsiella pneumoniae): 10.18%
Inhibition (Candida albicans): 4.1%
Inhibition (Cryptococcus neoformans): -1.84%

C=CCN1CC[C@]23c4c5ccc(O)c4O[C@H]2C(=O)CC[C@@]3(O)[C@H]1C5 [NALOXONE]
Inhibition (Staphylococcus aureus): 11.42%
Inhibition (Acinetobacter baumannii): -13%
Inhibition (Escherichia coli): 1.67%

O=C1NC(=O)C(=Cc2csc3ccccc23)C(=O)N1
Inhibition (Staphylococcus aureus): -1.57%
Inhibition (Acinetobacter baumannii): 11.43%
Inhibition (Escherichia coli): 7.83%
Inhibition (Klebsiella pneumoniae): 15.53%
Inhibition (Candida albicans): 23.9%
Inhibition (Cryptococcus neoformans): -17.03%

CN1CCN(c2nc(N)c(Br)c(Cl)n2)CC1
Inhibition (Staphylococcus aureus): 8.04%
Inhibition (Acinetobacter baumannii): 10.68%
Inhibition (Escherichia coli): 2.4%
Inhibition (Klebsiella pneumoniae): 16.05%
Inhibition (Candida albicans): 2.84%
Inhibition (Cryptococcus neoformans): -7.43%

O=[N+]([O-])c1cc(-c2ccc([As](=O)(O)O)cc2)ccc1[As](=O)(O)O
Inhibition (Staphylococcus aureus): 16.49%
Inhibition (Acinetobacter baumannii): -5.02%
Inhibition (Escherichia coli): 9.73%
Inhibition (Klebsiella pneumoniae): 17.36%
Inhibition (Candida albicans): 0.95%
Inhibition (Cryptococcus neoformans): -9.04%

C=CCNC(=S)Nc1ccc(OC(=O)Nc2ccc(Cl)c(Cl)c2)cc1
Inhibition (Staphylococcus aureus): 9.35%
Inhibition (Acinetobacter baumannii): 4.81%
Inhibition (Escherichia coli): 5.81%
Inhibition (Klebsiella pneumoniae): 5.22%
Inhibition (Candida albicans): 2.25%
Inhibition (Cryptococcus neoformans): -4.79%

COc1ccc2c(c1O)[C@]13CCN(C)[C@H](C2)[C@@H]1CCC(=O)C3
Inhibition (Staphylococcus aureus): -1.15%
Inhibition (Acinetobacter baumannii): -13.17%
Inhibition (Escherichia coli): 7.37%
Inhibition (Klebsiella pneumoniae): 14.9%
Inhibition (Candida albicans): 0.05%
Inhibition (Cryptococcus neoformans): -12.71%

CCOP(=O)(OCC)/C(C#N)=C/c1ccc(Br)cc1
Inhibition (Staphylococcus aureus): 9.27%
Inhibition (Acinetobacter baumannii): 13.14%
Inhibition (Escherichia coli): 8.82%
Inhibition (Klebsiella pneumoniae): 9.61%
Inhibition (Candida albicans): 2.02%
Inhibition (Cryptococcus neoformans): -11.15%

C(=C\c1ccncc1)/c1ccncc1
Inhibition (Staphylococcus aureus): -0.23%
Inhibition (Acinetobacter baumannii): -2.33%
Inhibition (Escherichia coli): 7.13%
Inhibition (Klebsiella pneumoniae): 5.66%
Inhibition (Candida albicans): -2.45%
Inhibition (Cryptococcus neoformans): -3.12%

COc1cc(OC)cc(C2(C#N)CCN(C)CC2)c1
Inhibition (Staphylococcus aureus): 3.06%
Inhibition (Acinetobacter baumannii): 10.25%
Inhibition (Escherichia coli): -15.21%
Inhibition (Klebsiella pneumoniae): 17.67%
Inhibition (Candida albicans): 8.63%
Inhibition (Cryptococcus neoformans): 25.01%

CCCC(=O)N(C)C1=Nc2ccc(Cl)cc2C(c2ccccc2)=[N+]([O-])C1
Inhibition (Staphylococcus aureus): 11.96%
Inhibition (Acinetobacter baumannii): 1.65%
Inhibition (Escherichia coli): -7.17%
Inhibition (Klebsiella pneumoniae): 24.44%
Inhibition (Candida albicans): 4.49%
Inhibition (Cryptococcus neoformans): -4.22%

CC1=CC(O)C(O)C2(C)C1CC1OC(=O)C(O)C3C(C)C(O)C4(O)OCC13C42 (centres undefined)
Inhibition (Staphylococcus aureus): 9.24%
Inhibition (Acinetobacter baumannii): 4.24%
Inhibition (Escherichia coli): -0.01%
Inhibition (Klebsiella pneumoniae): 12.12%
Inhibition (Candida albicans): -0.21%
Inhibition (Cryptococcus neoformans): -7.24%

O=P(Oc1ccccc1)(Oc1ccccc1)c1ccccc1
Inhibition (Staphylococcus aureus): 1.14%
Inhibition (Acinetobacter baumannii): -14.38%
Inhibition (Escherichia coli): 1.1%
Inhibition (Klebsiella pneumoniae): 1.03%
Inhibition (Candida albicans): 4.45%
Inhibition (Cryptococcus neoformans): -2.59%

CC(C)OC1CCCC(O)C1CC(=O)O (centres undefined)
Inhibition (Staphylococcus aureus): 1.66%
Inhibition (Acinetobacter baumannii): -13.22%
Inhibition (Escherichia coli): 6.88%
Inhibition (Klebsiella pneumoniae): -1.53%
Inhibition (Candida albicans): -0.2%
Inhibition (Cryptococcus neoformans): -7.06%

CNC(=O)Oc1ccc(N(C)C)cc1C(C)C
Inhibition (Staphylococcus aureus): 11.71%
Inhibition (Acinetobacter baumannii): -2.68%
Inhibition (Escherichia coli): 9.69%
Inhibition (Klebsiella pneumoniae): 11.23%
Inhibition (Candida albicans): -1.51%
Inhibition (Cryptococcus neoformans): -12.66%

c1ccc(C2NCCc3[nH]cnc32)cc1 (centres undefined)
Inhibition (Staphylococcus aureus): 1.04%
Inhibition (Acinetobacter baumannii): -8.45%
Inhibition (Escherichia coli): -9.57%
Inhibition (Klebsiella pneumoniae): 10.31%
Inhibition (Candida albicans): 0.7%
Inhibition (Cryptococcus neoformans): 13.69%

O=C(Nc1ccc(F)cc1)Oc1cccnc1O
Inhibition (Staphylococcus aureus): 10.32%
Inhibition (Acinetobacter baumannii): 2.12%
Inhibition (Escherichia coli): 1.72%
Inhibition (Klebsiella pneumoniae): 11.14%
Inhibition (Candida albicans): 5.85%
Inhibition (Cryptococcus neoformans): -4.36%

C=CCCC1(C2=CCCCC2)C(=O)NC(=O)NC1=O
Inhibition (Staphylococcus aureus): 0.11%
Inhibition (Acinetobacter baumannii): -12.21%
Inhibition (Escherichia coli): 7.91%
Inhibition (Klebsiella pneumoniae): 12.33%
Inhibition (Candida albicans): 3.67%
Inhibition (Cryptococcus neoformans): -8.53%

O=C(O)CCCC[C@@H]1SC[C@@H]2NC(=O)N[C@@H]21 [BIOTIN]
Inhibition (Staphylococcus aureus): 10.18%
Inhibition (Acinetobacter baumannii): -16.1%
Inhibition (Escherichia coli): 8.51%
Inhibition (Klebsiella pneumoniae): 5.79%
Inhibition (Candida albicans): 1.63%
Inhibition (Cryptococcus neoformans): -9.23%

O=C1N[C@H]2[C@H](O)[C@H](O)[C@@H](O)[C@H](O)[C@@H]2c2cc3c(c(O)c21)OCO3 [PANCRATISTATIN]
Inhibition (Staphylococcus aureus): 12.72%
Inhibition (Acinetobacter baumannii): 6.17%
Inhibition (Escherichia coli): 0.6%
Inhibition (Klebsiella pneumoniae): 1.56%
Inhibition (Candida albicans): 0.06%
Inhibition (Cryptococcus neoformans): -14.69%

C/C=C(/C)C(=O)O[C@H]1CCN2CC=C(COC(=O)[C@@](O)([C@H](C)OC)C(C)(C)O)[C@H]12
Inhibition (Staphylococcus aureus): 10.77%
Inhibition (Acinetobacter baumannii): -8.86%
Inhibition (Escherichia coli): 10.49%
Inhibition (Klebsiella pneumoniae): 12.46%
Inhibition (Candida albicans): -1.68%
Inhibition (Cryptococcus neoformans): -5.72%
